Source: PubChem BioAssay (National Center for Advancing Translational Sciences (NCATS))
D2 ag-1 – human D2 receptor agonism in beta-arrestin assay; P14416; DiscoveRx PathHunter D2 beta-arrestin, luminescence, 90 min; 100% = 57 uM dopamine signal; activation, % (concentration not given with the values); 360,000 compounds, 0.084% hits; AID 624465; in the data active means activation above about 40%; inconclusive means between about 15% and that limit
Target sequence (P14416 whole entry, looked up): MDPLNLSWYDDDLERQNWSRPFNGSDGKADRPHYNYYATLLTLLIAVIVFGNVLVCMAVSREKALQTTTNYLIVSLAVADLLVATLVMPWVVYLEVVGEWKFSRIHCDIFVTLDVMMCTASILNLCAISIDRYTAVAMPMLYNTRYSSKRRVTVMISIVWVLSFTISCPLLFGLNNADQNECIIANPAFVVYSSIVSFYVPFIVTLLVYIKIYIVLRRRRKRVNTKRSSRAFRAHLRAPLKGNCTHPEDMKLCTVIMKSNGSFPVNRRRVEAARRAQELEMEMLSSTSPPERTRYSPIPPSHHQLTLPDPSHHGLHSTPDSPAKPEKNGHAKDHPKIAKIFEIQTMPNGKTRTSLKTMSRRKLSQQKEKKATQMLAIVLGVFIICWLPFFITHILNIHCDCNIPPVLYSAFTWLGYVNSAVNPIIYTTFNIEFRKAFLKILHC
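Agonist mode: compounds alone added to overnight-plated D2 PathHunter cells for 90 min at 37 C, with 57 uM final dopamine (EC100) defining full response. Beta-arrestin recruitment detected by chemiluminescent reagent, read after 1 h at ambient temperature.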
D2 antag – antagonizes the human D2 dopamine receptor; HEK293 TREx D2 cells, calcium flux, dopamine EC80; inhibition, % at 10 µM; 340,000 compounds, 2% hits; AID 485344; in the data active means inhibition above about 30%; inactive means below that, where a call was filed; further: 0% is about no effect
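Compounds are added to dye-loaded, induced HEK293 T-REx cells coupled to calcium release via D2; after a 3 min kinetic read an EC80 dopamine stimulus is given and fluorescence is recorded for 3 more min.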
D2 PAM-1 – positive allosteric modulators of human D2 dopamine receptor | potentiation, % at 10 µM | HEK293 T-REx D2, calcium flux, EC20 dopamine potentiation | 340,000 compounds, 0.34% hits;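 active means potentiation over 3 SD above the plate norm, cut at about 30% in these data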; further: 0% is about no effect
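Potentiation of an EC20 dopamine calcium response measured kinetically over 180 s, after a preceding 180 s compound-only read flagging agonists. Cells: inducible Hek293 Trex D2 line, 4000/well, cultured overnight at 30 C before dye loading.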
D2 PAM-2 – positive allosteric modulators of human D2 dopamine receptor. P14416. DiscoveRx D2 beta-arrestin cells, luminescence, 90 min; 100% = 57 uM dopamine signal. potentiation, % (no concentration beside the values). 360,000 compounds, 0.23% hits. AID 624464; in the data active means potentiation above about 50%; inconclusive means mostly about 30% to 49%
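PathHunter D2 cells, attached overnight at 37 deg C, received compound in DMSO plus dopamine at EC20 (50 nM final) for 90 min at 37 deg C. Beta-arrestin recruitment was read as luminescence after 1 h with detection reagent at ambient temperature.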
D2 ag-2 – D2 dopamine receptor (human) agonism; P14416; HEK293 T-REx D2 cells, calcium flux agonist mode; activation, % at 2 µM; 340,000 compounds, 0.53% hits; AID 485358;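 active means activation over 3 SD above normal in the single-dose calcium agonist read, cut at about 30% in these data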; further: 0% is about no effect
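Calcium-flux readout, 1 cycle/sec over 180 s following compound pin transfer, in inducible HEK293 Trex D2 cells (force-coupled); dopamine controls included. Positive calcium responses during this window marked compounds as potential agonists.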
* = called active by the depositor; ? = inconclusive; . = no result given. Hits are enriched below; roughly 2.4% of the tested compounds scored in any of these assays.

SMILES	D2 ag-1	D2 antag	D2 PAM-1	D2 PAM-2	D2 ag-2
Cc1cccc(-c2nc(SCc3cc(=O)c4c(C)cc(C)cc4[nH]3)n[nH]2)c1	.	.	5	.	0
COc1ccc(-n2c(SCC(=O)N3CCOCC3)nc(O)c(Cc3ccccc3)c2=O)cc1	-3	43*	-3	-10	1
Cc1c(C(=O)OC2CCCCC2)sc2nc[nH]c(=O)c12	-1	-1	31*	-7	0
O=C(O)c1nn(CCOc2ccccc2F)c(=O)c2ccccc12	-8	-11	33*	-4	1
O=C1C(Cl)=C(NCCc2ccccc2)C(=O)c2ccccc21	2	.	.	-16	.
COc1ccc(CNC(=O)CSc2ncc3c(n2)-c2ccc(Cl)cc2N(Cc2ccc(F)cc2)S3(=O)=O)cc1OC	.	.	11	.	0
CCN(CC)CCNC(=O)c1cc([N+](=O)[O-])c(N(C)C)cc1OC	-2	94*	-21	-14	-1
O=C(Nc1ccc2c(c1)OCO2)c1cc(-c2ccccc2Cl)on1	0	37*	-33	-12	0
CN(CC(=O)Nc1cccc(C#N)c1)Cc1ccc(Cl)cc1	3	68*	-11	-31	0
Cc1ccc2oc(=O)c3cnn(CC(=O)N4CCN(c5ccccc5F)CC4)c3c2c1	.	.	2	.	0
C/C(O)=C(/C=Nc1ccccc1)C(=O)Nc1ccccc1	-3	33*	11	-1	1
CCN1C(=O)/C(=C/C=C2/Sc3ccc4ccccc4c3N2CCO)SC1=S	-2	6	-1	-4	0
CCOC(=O)CCNC(=O)Nc1ccc2nc(C)n(Cc3cccc(Cl)c3)c(=O)c2c1	0	-15	35*	7	-2
COc1ccc(CN2CCn3ncc(C(=O)Nc4cc(C)cc(C)c4)c3C2=O)cc1	0	38*	-1	1	0
COc1cccc(Cn2c(=O)n(-c3ccc(C)c(F)c3)c(=O)c3sc4ccccc4c32)c1	.	.	8	.	0
COCCCNC(=O)Cn1c(=O)n(-c2ccc(C)cc2)c(=O)c2c1c1cc(C)ccc1n2C	.	.	-11	.	1
O=C(CN1CCN(Cc2ccccc2Cl)C1=O)NC1CCCCCCC1	-1	31*	0	5	-2
Cc1cccc(CSc2nc3c(sc4ccccc43)c(=O)n2CCC(=O)NC(C)C)c1	.	.	-2	.	-2
COc1ccc(OC)c(-n2nnnc2SCC(=O)Nc2ccccc2OC)c1	4	31*	14	-1	8
COc1cc(CNC2CCCC2)c(Br)cc1OC1CCCC1	-18	-3	-20	-21	1
COc1cc(C(=O)Nc2ccc(C(F)(F)F)cc2)ccc1OCC(=O)N1CCOCC1	1	17	-4	-52	-1
c1ccc(N2CCN(Cc3nc4ccccc4[nH]3)CC2)nc1	5	-10	-21	-3	15
O=C1C(=O)c2ccccc2C(O)=C1c1cccc([N+](=O)[O-])c1	-10	48*	12	-19	1
CC1=C(CC(=O)c2ccc(Cl)cc2)C(=O)c2ccccc2C1=O	9	.	.	55*	.
S=c1[nH]nc(C2CCCCC2)n1/N=C/c1ccc(Cl)cc1	4	5	-4	-4	0
SMILES	D2 ag-1	D2 antag	D2 PAM-1	D2 PAM-2	D2 ag-2
Cc1cc(C(=O)N2CCc3ccccc32)n(-c2ccccc2)n1	-7	37*	5	7	2
CCC(NS(=O)(=O)c1ccc(C)cc1)C(=O)N1CCC2(O)CCCCC2C1 (stereo unspecified)	0	9	39*	-1	0
COc1ccc(NC(=O)CSc2nc3c(cc2C#N)CN(C)CC3)cc1	-2	19	-21	-18	0
CCCCN(CC)CCCNC(=O)c1cc2c(=O)[nH]c3ccccc3c2n1C	.	.	13	.	-1
CCc1cccc(N=c2c([N+](=O)[O-])nn(-c3ccc(Cl)cc3)n2O)c1	10	10	-7	87*	0
Cc1ccc(NC(=O)c2cccc(N3C(=O)C4C5C=CC(C5)C4C3=O)c2)cc1C (stereo unspecified)	7	5	5	-4	2
CC(NC(=O)CN(C)CC(=O)Nc1ccc(F)c(F)c1F)c1ccccc1 (stereo unspecified)	-1	49*	2	2	2
Cc1ccc(C)c(N2CCN(C(=O)CCc3nnc4n(C)c(=O)c5ccccc5n34)CC2)c1	.	.	1	.	0
CCC(C)(C)C(=O)Nc1ncc(S(=O)(=O)c2ccc([N+](=O)[O-])cc2)s1	7	-14	31*	88*	6
CCCCC[n+]1ccn(C2=C([O-])c3ccccc3C(=O)/C2=N\S(=O)(=O)c2ccc(Cl)cc2)c1	2	4	1	9	-2
O=S(=O)(/N=C(\c1ccccc1)N1CCOCC1)c1cccs1	0	-5	-6	1	0
C/C(=N\NC(=O)c1ccc(C(=O)N/N=C(\C)c2ccco2)o1)c1ccco1	-1	-28	8	0	1
COCCCN1C(=O)c2ccc(C(=O)Nc3cccc(OC)c3)cc2C1=O	-1	13	0	-2	0
CSc1cccc(NC(=O)c2ccc3c(c2)CCCN3S(C)(=O)=O)c1	.	.	-6	.	-1
Cc1ccc(NC(=O)Cn2c(=O)n(Cc3ccc4c(c3)OCO4)c(=O)c3ccc(C(=O)NC4CCCCC4)cc32)cc1	.	.	21	.	0
CN=c1c([N+](=O)[O-])nn(-c2ccc3c(c2)OCCO3)n1O	42*	2	3	25	-1
Cc1cc2nc3c(=O)n(CCc4ccccc4)c(=O)[nH]c3nc2cc1N	8	-13	-8	18	95*
COc1ccccc1N1CCN(Cc2cn[nH]c2-c2ccc(F)cc2)CC1	5	82*	-27	-34	6
Cc1cc(O)c(C(c2ccccc2)N2CCN(c3ccccc3)CC2)c(=O)n1Cc1ccco1 (stereo unspecified)	.	.	-5	.	.
CN1CCC(N(C)C(=O)COc2ccccc2Cl)CC1	-2	31*	-15	-3	2
O=C(NCCCN1CCOCC1)c1cccc(S(=O)(=O)N2CCN(c3ccccc3)CC2)c1	-8	-13	13	-23	0
OC(CNCc1ccc(Cl)cc1)COc1ccccc1 (stereo unspecified)	-6	49*	-23	-21	1
COc1cc(/C=C2\SC(=Nc3ccccc3)NC2=O)cc(Cl)c1O	-2	38*	-10	-15	74*
Cc1ccc(C)c(C(=O)CSc2nc3cc(C(=O)NC4CCCC4)ccc3c(=O)n2CC2CCCO2)c1 (stereo unspecified)	.	.	9	.	0
O=C(CN1CCC(n2nnc3cc(F)ccc32)CC1)NNC(=O)c1ccccc1	-3	9	16	-19	0
